From PubChem BioAssay (NCATS)
Results filed as inconclusive are left out. Entries that show only a call come without a potency. Active and inactive are the calls of the source. Calls come from the whole dose curve; as a rule, active = well fitted cell-killing curve with a large enough effect; inconclusive = small, poorly fitted or top-dose-only effect, or effect the other way; inactive = no such curve, though single readings can be large or run the other way.

Experiment: Viability qHTS for spleen associated tyrosine kinase inhibitor (SYKi) drug resistant MV4-11 cells (AID 1963824); note: nearly all actives have a fitted effect of over 35% in size
Settings: SYKi-resistant MV4-11 viability, CellTiter-Glo, 72 h; series mostly up to 45 µM
Summary of the method: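 SYK inhibitor-resistant MV4-11 AML cells, 500 per well, added to predispensed compounds and incubated 72 hr at 37 C, 5% CO2. Viability measured by CellTiter-Glo luminescence after 10 min at room temperature.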

SMILES	Potency
O=C(/C=C/c1ccc(O)c(O)c1)O[C@H]1[C@H](OC2CCCCC2O)O[C@H](CO)[C@@H](O)[C@@H]1O (some centres undefined)	inactive
O=C(/C=C\c1ccc(O)cc1)N[C@@H](Cc1ccc(O)cc1)C(=O)O	inactive
OC[C@H]1O[C@@H](OCCc2ccccc2)[C@H](O[C@@H]2OC[C@@H](O)[C@H](O)[C@H]2O)[C@@H](O)[C@@H]1O	inactive
CC(=O)/C=C/[C@H]1[C@](C)(O)[C@@H](O)[C@H](O)C2C(C)(C)CCC[C@@]21C (some centres undefined)	inactive
